Compounds without any hit were thinned out: in the full panel of roughly 79,000, 15% have a hit. Active and inactive are the calls of the source. Rule as the data show it: active = growth inhibition above about 70%; inactive = the rest.
What was measured:
[1] = NCI Yeast Anticancer Drug Screen. Data for the rad52 strain (AID 147);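 also: 0% = growth of vehicle-treated control cultures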; settings: S. cerevisiae rad52 mutant growth inhibition, stronger effect = higher value
Summary of the method: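 Inhibition of yeast growth, referenced to vehicle controls, was the measured output for a strain with defective DNA damage repair.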

[2] = NCI Yeast Anticancer Drug Screen. Data for the wt1 strain (AID 149);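 also: 0% = growth of vehicle-treated wt1 cultures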; settings: S. cerevisiae wt1 strain (SPY 50644) growth inhibition, stronger effect = higher value
Summary of the method: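 The wt1 strain was treated with compounds, and growth was compared with vehicle-treated cultures to give inhibition.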

[3] = NCI Yeast Anticancer Drug Screen. Data for the rad50EPP+ strain (AID 151);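 also: 0% = growth of vehicle-treated control cultures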; settings: S. cerevisiae rad50 mutant strain, stronger effect = higher value
Summary of the method: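 Genetically defined yeast (rad50EPP+, DNA damage repair alteration) is grown with compound, and inhibition of growth is expressed relative to vehicle-treated controls.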

[4] = NCI Yeast Anticancer Drug Screen. Data for the mgt1 strain (AID 153); settings: S. cerevisiae mgt1 mutant growth inhibition, stronger effect = higher value
Summary of the method: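 In the mgt1 strain, test compounds were added and growth inhibition was determined relative to vehicle-treated controls.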

[5] = NCI Yeast Anticancer Drug Screen. Data for the rad50 strain (AID 155);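 also: 0% = growth of vehicle-only cultures of the same strain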; settings: S. cerevisiae rad50 strain growth inhibition, stronger effect = higher value
Summary of the method: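 Cells are treated with compound, grown, and their growth is then scored against vehicle-only cultures of the same repair-deficient yeast strain.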

[6] = NCI Yeast Anticancer Drug Screen. Data for the mec2-1 strain (AID 157); settings: S. cerevisiae mec2-1 strain, stronger effect = higher value
Summary of the method: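 Each compound was tested on mec2-1 yeast, a strain altered in DNA damage repair or cell cycle control. Growth inhibition is reported relative to vehicle.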

[7] = NCI Yeast Anticancer Drug Screen. Data for the rad14 strain (AID 159);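 also: 0% = growth of vehicle-treated control cultures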; settings: S. cerevisiae rad14 strain growth inhibition, stronger effect = higher value
Summary of the method: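 Readout: yeast growth inhibition, referenced to vehicle-only cultures. Strain bears a defined alteration in DNA damage repair.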

[8] = NCI Yeast Anticancer Drug Screen. Data for the sgs1 mgt1 strain (AID 161);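 also: 0% = growth of cultures given vehicle only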; settings: S. cerevisiae sgs1 mgt1 strain, stronger effect = higher value
Summary of the method: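 Test agents were incubated with a DNA-repair-mutant yeast strain. Growth was then read and compared against vehicle-treated controls.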

[9] = NCI Yeast Anticancer Drug Screen. Data for the CLN2oe strain (AID 163);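 also: 0% = growth of vehicle-only control cultures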; settings: S. cerevisiae CLN2oe strain, stronger effect = higher value
Summary of the method: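 First, the altered yeast strain was treated with each compound; second, its growth was measured; finally, inhibition was derived by comparison with vehicle controls.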

[10] = NCI Yeast Anticancer Drug Screen. Data for the cln2 rad14 strain (AID 165);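 also: 0% = growth equal to vehicle treated cultures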; settings: S. cerevisiae cln2 rad14 strain, stronger effect = higher value
Summary of the method: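 Test compounds were added to cln2 rad14 yeast cultures; inhibition of growth was then determined by comparison with vehicle treatment.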

[11] = NCI Yeast Anticancer Drug Screen. Data for the bub3 strain (AID 167); settings: S. cerevisiae bub3 mutant strain, stronger effect = higher value
Summary of the method: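 Part of a panel of yeast mutants defective in DNA damage repair or cell cycle regulation. Each strain is grown with compound, and inhibition is calculated relative to solvent-treated cultures.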

[12] = NCI Yeast Anticancer Drug Screen. Data for the wt2 strain (AID 169);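 also: 0% = growth of vehicle-treated yeast cultures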; settings: S. cerevisiae wt2 strain growth inhibition, stronger effect = higher value
Summary of the method: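 The panel's yeast strains carry defined changes in DNA repair or cell cycle genes. Each strain is grown with compound, and growth loss is scored relative to vehicle.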

[13] = NCI Yeast Anticancer Drug Screen. Data for the mlh1 strain (AID 171);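 also: 0% = growth of vehicle-treated control cultures of the same strain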; settings: S. cerevisiae mlh1 strain growth inhibition, stronger effect = higher value
Summary of the method: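 Inhibition values reflect reduced yeast growth in the presence of compound, referenced to vehicle controls, using a strain chosen for its alteration in DNA repair or cell cycle control.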

[14] = NCI Yeast Anticancer Drug Screen. Data for the sgs1 strain (AID 173);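 also: 0% = growth of vehicle-only control cultures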; settings: S. cerevisiae sgs1 mutant, stronger effect = higher value
Summary of the method: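 Vehicle-treated cultures served as reference for growth inhibition of a yeast strain altered in DNA damage repair or cell cycle control after compound exposure.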

[15] = NCI Yeast Anticancer Drug Screen. Data for the mlh1 rad18 strain (AID 175); settings: S. cerevisiae mlh1 rad18 strain growth inhibition, stronger effect = higher value
Summary of the method: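 Inhibition values reflect reduced growth of mutant yeast versus vehicle-treated controls following compound exposure; the mutations affect DNA damage repair.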

[16] = NCI Yeast Anticancer Drug Screen. Data for the rad18 strain (AID 177); settings: S. cerevisiae rad18 mutant growth inhibition, stronger effect = higher value
Summary of the method: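 Steps: expose repair-mutant yeast to compound; measure growth; express as inhibition relative to vehicle control.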

[17] = at 5.0 µM (retest, dose inferred, filed as 0.5)
[18] = at 50.0 µM (retest, dose inferred, filed as 5.0)

Measured: growth inhibition

O=C(c1ccc(Cl)cc1)C1OC12C(=O)Nc1ccccc12 (stereo unspecified)
inactive: [1]; at 1.2 µM 20% | [2]; at 1.2 µM 1% | [2]; at 3.7 µM 25% | [3]; at 1.2 µM 17% | [4]; at 1.2 µM 31% | [5]; at 1.2 µM 13% | [6]; at 1.2 µM 38% | [7]; at 1.2 µM 24% | [9]; at 1.2 µM 5% | [9]; at 3.7 µM 40% | [11]; at 1.2 µM 43% | [12]; at 1.2 µM 9% | [13]; at 1.2 µM 8% | [14]; at 1.2 µM 8% | [16]; at 1.2 µM 6%
active: [1]; at 3.7 µM 99% | [1]; at 11.0 µM 99% | [1]; at 33.0 µM 99% | [1]; at 100.0 µM 99% | [2]; at 11.0 µM 98% | [2]; at 33.0 µM 98% | [2]; at 100.0 µM 99% | [3]; at 3.7 µM 99% | [3]; at 11.0 µM 99% | [3]; at 33.0 µM 99% | [3]; at 100.0 µM 99% | [4]; at 3.7 µM 100% | [4]; at 11.0 µM 100% | [4]; at 33.0 µM 100% | [4]; at 100.0 µM 99% | [5]; at 3.7 µM 99% | [5]; [17] 100% | [5]; at 11.0 µM 99% | [5]; at 33.0 µM 99% | [5]; [18] 99% | [5]; at 50.0 µM 99.5% | [5]; at 100.0 µM 99% | [6]; at 3.7 µM 99% | [6]; [17] 100% | [6]; at 11.0 µM 99% | [6]; at 33.0 µM 99% | [6]; [18] 100% | [6]; at 50.0 µM 99.7% | [6]; at 100.0 µM 99% | [7]; at 3.7 µM 99% | [7]; at 11.0 µM 99% | [7]; at 33.0 µM 99% | [7]; at 100.0 µM 99% | [8]; [17] 100% | [8]; [18] 100% | [8]; at 50.0 µM 99.5% | [9]; at 11.0 µM 99% | [9]; at 33.0 µM 99% | [9]; at 100.0 µM 98% | [10]; [17] 100% | [10]; [18] 100% | [10]; at 50.0 µM 99.7% | [11]; at 3.7 µM 99% | [11]; [17] 100% | [11]; at 11.0 µM 99% | [11]; at 33.0 µM 99% | [11]; [18] 100% | [11]; at 50.0 µM 99.7% | [11]; at 100.0 µM 99% | [12]; at 3.7 µM 99% | [12]; at 11.0 µM 99% | [12]; at 33.0 µM 99% | [12]; at 100.0 µM 99% | [13]; at 3.7 µM 99% | [13]; at 11.0 µM 99% | [13]; at 33.0 µM 99% | [13]; at 100.0 µM 99% | [14]; at 3.7 µM 99% | [14]; at 11.0 µM 99% | [14]; at 33.0 µM 99% | [14]; at 100.0 µM 99% | [15]; [17] 100% | [15]; [18] 100% | [15]; at 50.0 µM 99.5% | [16]; at 3.7 µM 99% | [16]; at 11.0 µM 99% | [16]; at 33.0 µM 98% | [16]; at 100.0 µM 99%

CC(=O)Oc1ccc2c(c1)Cc1cc(N=C3C=CC(=O)O3)ccc1-2
inactive: [1]; at 1.2 µM 14% | [1]; at 3.7 µM 41% | [2]; at 1.2 µM 2% | [2]; at 3.7 µM 24% | [4]; at 1.2 µM 9% | [4]; at 3.7 µM 36% | [5]; at 1.2 µM 9% | [5]; at 3.7 µM 55% | [5]; [17] 43% | [6]; at 1.2 µM 15% | [6]; at 3.7 µM 37% | [7]; at 1.2 µM 16% | [7]; at 3.7 µM 42% | [8]; [17] 64% | [9]; at 1.2 µM 2% | [9]; at 3.7 µM 23% | [10]; [17] 19% | [11]; at 1.2 µM -8% | [11]; at 3.7 µM 13% | [11]; [17] 31% | [12]; at 1.2 µM 3% | [12]; at 3.7 µM 36% | [13]; at 1.2 µM 18% | [13]; at 3.7 µM 51% | [14]; at 1.2 µM 17% | [14]; at 3.7 µM 56% | [15]; [17] 62% | [16]; at 1.2 µM 15% | [16]; at 3.7 µM 50%
active: [1]; at 11.0 µM 98% | [1]; at 33.0 µM 98% | [1]; at 100.0 µM 94% | [2]; at 11.0 µM 96% | [2]; at 33.0 µM 99% | [2]; at 100.0 µM 96% | [3]; at 1.2 µM 78% | [3]; at 3.7 µM 96% | [3]; at 11.0 µM 99% | [3]; at 33.0 µM 98% | [3]; at 100.0 µM 93% | [4]; at 11.0 µM 99% | [4]; at 33.0 µM 99% | [4]; at 100.0 µM 96% | [5]; at 11.0 µM 97% | [5]; at 33.0 µM 98% | [5]; [18] 99% | [5]; at 50.0 µM 99.5% | [5]; at 100.0 µM 92% | [6]; [17] 72% | [6]; at 11.0 µM 98% | [6]; at 33.0 µM 99% | [6]; [18] 99% | [6]; at 50.0 µM 99.4% | [6]; at 100.0 µM 96% | [7]; at 11.0 µM 99% | [7]; at 33.0 µM 99% | [7]; at 100.0 µM 95% | [8]; [18] 99% | [8]; at 50.0 µM 99.6% | [9]; at 11.0 µM 94% | [9]; at 33.0 µM 99% | [9]; at 100.0 µM 95% | [10]; [18] 99% | [10]; at 50.0 µM 98.8% | [11]; at 11.0 µM 95% | [11]; at 33.0 µM 98% | [11]; [18] 98% | [11]; at 50.0 µM 99.7% | [11]; at 100.0 µM 95% | [12]; at 11.0 µM 99% | [12]; at 33.0 µM 99% | [12]; at 100.0 µM 96% | [13]; at 11.0 µM 98% | [13]; at 33.0 µM 99% | [13]; at 100.0 µM 97% | [14]; at 11.0 µM 99% | [14]; at 33.0 µM 99% | [14]; at 100.0 µM 96% | [15]; [18] 99% | [15]; at 50.0 µM 85% | [16]; at 11.0 µM 97% | [16]; at 33.0 µM 98% | [16]; at 100.0 µM 96%
